MCF10A rereplic: induces DNA re-replication in MCF 10a normal breast cells | AID 624296 | Potency, µM (top dose mostly 46.1 µM), actives largely listed as activators | 350,000 tested, 2.9% active | MCF 10A DNA re-replication, Hoechst nuclear intensity, 48 h; also: nearly all actives have a fitted effect of over 50% in size
ELG1 DNA repair: blocks ELG1-dependent DNA repair in HEK293T cells; HEK293T ELG1-luciferase reporter, luminescence, 16 h; DNA damage induced by 5-fluorouridine; Potency, µM (top dose mostly 46.1 µM), hits mostly inhibitors; 330,000 tested, 2.3% active; also: nearly all actives have a fitted effect of over 55% in size
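Cells (2,000 per well) received 5-fluorouridine plus test compound or DMSO and were incubated 16 hr at 37 °C, 5% CO2. Luciferase activity was read by luminescence 30 min after ONE-Glo addition; signal suppression marked inhibition of damage-induced ELG1 function.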
SW480 rerep: inducers of DNA re-replication in SW480 colon cancer cells; SW480 DNA re-replication, Hoechst DNA content imaging, 48 h; Potency, µM (top dose mostly 46.1 µM), usual class: activators; 340,000 tested, 1.8% active; also: nearly all actives have a fitted effect of over 55% in size
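Quantitative HTS format with DMSO vehicle controls; 48 hr drug incubation at 37 C, then 40 min Hoechst staining and scanning imager measurement at 405 nm excitation.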
KB-3-1 tox: KB-3-1 parental cell cytotoxicity | AID 1347075 | KB-3-1 viability, CellTiter-Glo ATP luminescence, 72 h | Potency, µM (highest dose often 46.1 µM), actives largely listed as cytotoxic | 400,000 tested, 1.4% active; also: nearly all actives have a fitted effect of over 60% in size
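Using CellTiter-Glo luminescence, growth of non-resistant KB-3-1 adenocarcinoma cells is assessed 72 h after pin-tool compound addition at 37 °C. Normalized responses across the concentration series yield fitted curves.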
KB-V1 MDR tox: KB-V1 MDR subline cytotoxicity; KB-V1 MDR cells viability, CellTiter-Glo, 72 h; AID 1347076; 400,000 tested, 3.4% active; Potency, µM (highest dose often 46.1 µM), most hits filed as cytotoxic; also: nearly all actives have a fitted effect of over 60% in size
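Luminescent ATP read-out (CellTiter-Glo, 10 min) measures survival of drug-selected KB-V1 MDR cells after 72 h, 37 degrees C compound exposure. Medium: phenol-red-free DMEM, 10% FBS. Values from fitted concentration-response curves.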
Of the large screens only hits and unclear results are named; the others gave an inactive call. Hits are enriched below; roughly 8.1% of the tested compounds scored in any of these assays. Calls follow the shape of the dose curve; as a rule, active = well fitted curve in the direction sought with a large enough effect; inconclusive = small, poorly fitted or top-dose-only effect, or another doubt; inactive = no such curve, though single readings can be large; an effect the other way counts as inactive or inconclusive.

O=C(C=P(c1ccccc1)(c1ccccc1)c1ccccc1)c1ccccc1-c1ccccc1C(=O)C=P(c1ccccc1)(c1ccccc1)c1ccccc1	SW480 rerep 13µM, KB-3-1 tox inconclusive (no result: ELG1 DNA repair)
O=C(O)C1CCCC1	KB-3-1 tox inconclusive (no result: MCF10A rereplic, ELG1 DNA repair, SW480 rerep)
CNc1nc(NCc2cccc(OC)c2)c2sccc2n1	none (no result: MCF10A rereplic, ELG1 DNA repair, SW480 rerep)
CCOC(=O)C1CCN(C(=O)C(CC)c2ccccc2)CC1 (configuration not stated)	SW480 rerep 18.4µM
CN(C)c1ccc(/C=C2\C=Cc3ccccc32)cc1	none (no result: MCF10A rereplic, ELG1 DNA repair, SW480 rerep)
Cc1ccc(OCC(=O)N[C@@H](C)c2nnc3ccccn23)cc1C	SW480 rerep inconclusive
COC(=O)C1CSC(C)(C)C(=O)N1 (configuration not stated)	MCF10A rereplic 0.92µM
O=C(NCCN1CCOCC1)c1ccc(Cl)c([N+](=O)[O-])c1	none
CCOC(=O)C1=C(COC(=O)c2cc([N+](=O)[O-])ccc2Cl)NC(=O)NC1C (configuration not stated)	none (no result: MCF10A rereplic, ELG1 DNA repair, SW480 rerep)
Cc1cc(C)cc(CC(Cc2nc3ccccc3[nH]2)c2nc3ccccc3[nH]2)c1 (configuration not stated)	MCF10A rereplic inconclusive, ELG1 DNA repair inconclusive, KB-3-1 tox 16µM
CC(/C=C/c1ccc(O)cc1)=NNc1ccccc1	MCF10A rereplic 23.1µM, SW480 rerep inconclusive (no result: ELG1 DNA repair)
O=[N+]([O-])c1cnn(-c2nc(-c3ccco3)cc(C(F)(F)F)n2)c1	SW480 rerep 18µM
CCOC(=O)N1CCN(C(=O)C2CCCN(S(=O)(=O)c3ccc(F)cc3)C2)CC1 (configuration not stated)	none
CCCN(CCC)CC(O)Cn1cc(/C=C/C(=O)c2ccc(OCC)cc2)c2ccccc21 (configuration not stated)	KB-V1 MDR tox inconclusive (no result: MCF10A rereplic, ELG1 DNA repair, SW480 rerep)
Cc1ccc(N2CC(C(=O)Nc3cccnc3)CC2=O)cc1Cl (configuration not stated)	none
COc1ccc(S(=O)(=O)Nc2ccc3c(c2)C(=O)N([C@@H](C)CO)C[C@H](C)[C@H](CN(C)S(=O)(=O)c2ccc(F)cc2)O3)cc1	ELG1 DNA repair 21µM
CCOC(=O)C1(Cc2cccc(OC)c2)CCN(CC2CC=CCC2)CC1 (configuration not stated)	MCF10A rereplic inconclusive, ELG1 DNA repair inconclusive, KB-V1 MDR tox inconclusive
COc1cccc(-c2csc(N3CCN(CC(=O)NNC(=O)c4ccc(Cl)cc4)CC3)n2)c1	ELG1 DNA repair inconclusive, KB-V1 MDR tox inconclusive
CCN(CC)S(=O)(=O)N1CCC(C(=O)NC2CCCc3ccccc32)CC1 (configuration not stated)	ELG1 DNA repair 16µM
COc1cccc(/C=N/Nc2nc(Nc3ccccc3)nc(-n3nc(C)cc3C)n2)c1O	MCF10A rereplic 15µM, ELG1 DNA repair 2.6µM, SW480 rerep 5.8µM, KB-3-1 tox 5.2µM, KB-V1 MDR tox inconclusive
CCOC(=O)c1ccc(-n2ccnc2)c(NC(=O)c2ccc(C(C)(C)C)cc2)c1	MCF10A rereplic inconclusive, ELG1 DNA repair inconclusive, SW480 rerep 13µM
O=S(=O)(c1ccc2oc3ccccc3c2c1)N1CCOCC1	KB-V1 MDR tox 16µM
Cc1cccc(C)c1NC(=O)CN1C(=O)C2CC=CCC2C1=O (configuration not stated)	none
CC1CCN(C(=O)CSc2ccc(-c3ccc(F)cc3)nn2)CC1	KB-3-1 tox inconclusive, KB-V1 MDR tox 16.4µM
C[C@H]1[C@H](C)CC[C@]2(C)CC[C@]3(C)C(=CC(=O)C4[C@@]5(C)CC[C@H](O)C(C)(C)C5CC[C@]43C)[C@H]12 (some centres not stated)	MCF10A rereplic inconclusive
CS(=O)(=O)c1ccc2nc(NC(=O)C3CCCO3)sc2c1 (configuration not stated)	none
CCCCCCC(O)(c1ccc(OC)cc1)C(CN1CCOCC1)c1ccccc1 (configuration not stated)	MCF10A rereplic inconclusive, ELG1 DNA repair inconclusive, SW480 rerep inconclusive, KB-3-1 tox 18µM, KB-V1 MDR tox inconclusive
CCCc1nc2ccccc2c(=O)n1NC(=O)c1c(O)c2ccccc2n(C)c1=O	KB-3-1 tox 15µM, KB-V1 MDR tox 5.8µM
COc1cccc(CNC(=O)Cn2nc(C)c3c(C)n(-c4ccc(C)cc4)nc3c2=O)c1OC	none
COc1ccc(Cl)cc1NC(=O)c1nn(C)c2c1CS(=O)(=O)c1ccccc1-2	none (no result: MCF10A rereplic, ELG1 DNA repair, SW480 rerep)
COC(=O)c1ccc(NC(=O)C(C)N2Cc3ccccc3C2=O)cc1 (configuration not stated)	none (no result: MCF10A rereplic, ELG1 DNA repair, SW480 rerep)
COC(=O)CSc1nc2c(c(-c3ccc(O)cc3)c1C#N)CCCC2	MCF10A rereplic 18µM, SW480 rerep inconclusive
CCOc1ccccc1N(C(=O)c1snc(C(N)=O)c1N)C(C(=O)NC1CCCC1)c1ccco1 (configuration not stated)	KB-V1 MDR tox 10µM
C[C@H](CO)N1C[C@H](C)[C@@H](CN(C)Cc2ccc(-c3ccccc3)cc2)Oc2c(NC(=O)Cc3ccccc3)cccc2C1=O	MCF10A rereplic inconclusive, ELG1 DNA repair inconclusive, SW480 rerep inconclusive, KB-V1 MDR tox inconclusive
COC(=O)Cc1ccccc1NS(=O)(=O)c1ccc(C)cc1	none (no result: MCF10A rereplic, ELG1 DNA repair, SW480 rerep)
CCOC(=O)Nc1cccc(NC(=O)c2cc(OC)cc(OC)c2)c1	ELG1 DNA repair 15µM, KB-V1 MDR tox inconclusive
C/C(CC(=O)Nc1ccccn1)=N\NC(=O)c1ccncc1	none (no result: MCF10A rereplic, SW480 rerep, KB-3-1 tox, KB-V1 MDR tox)
Cc1cc(C)c2nc(N(CCCN(C)C)C(=O)c3ccc(S(=O)(=O)N4CC(C)OC(C)C4)cc3)sc2c1 (configuration not stated)	SW480 rerep inconclusive
CN(C)c1nc(OCCNC(=O)COc2ccc(Cl)cc2Cl)nc(N(C)C)n1	ELG1 DNA repair 21µM, KB-V1 MDR tox inconclusive
COc1ccc(CCN(Cc2nc3ccccc3c(=O)[nH]2)C(=O)c2ccco2)cc1	ELG1 DNA repair inconclusive, KB-V1 MDR tox 21µM
Cc1ccc(NC(=O)c2ccc(Nc3c([N+](=O)[O-])cc([N+](=O)[O-])cc3[N+](=O)[O-])cc2)cc1	MCF10A rereplic inconclusive, ELG1 DNA repair 7.3µM, SW480 rerep inconclusive, KB-V1 MDR tox inconclusive
CSC1=NC(C)(C)C=C(/C=C/c2ccc(Cl)cc2Cl)N1	MCF10A rereplic inconclusive, SW480 rerep 15µM, KB-3-1 tox inconclusive

Source: PubChem (National Center for Advancing Translational Sciences (NCATS))
